Data on 16 compounds can be found in PubChem BioAssay AID602270 (The Scripps Research Institute Molecular Screening Center, 2012).

This is one part of the list. Values without a mark were called inactive. The source made the active and inactive calls. Cut-off read from the data, not from the text of the source: active = activation above about 4%; inactive = the rest.

This test concerns Methionine sulfoxide reductase A (Bos taurus). The test can be described thus: methionine sulfoxide reductase A activation – biochemical, absorbance, bovine, HTS, confirmation (AID 602270).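 Note: enzyme coupled to thioredoxin and thioredoxin reductase with NADPH; 0% = vehicle wells and 100% = reference activator wells.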 Conditions: purified bovine MsrA, absorbance read-out; at 10.6 µM; active compounds read high.
`COC(=O)CN1C(=O)C(O)=C(C(C)=O)C1c1ccc([N+](=O)[O-])cc1` (stereo unspecified): the activation is -2.94%. Consider `O=C(O)/C=C/c1cn(Cc2ccccc2)nc1-c1cccs1`, for which the activation is -1.62%.

Consider `COc1ccccc1-n1cn[nH]c1=S`, for which the activation is -0.06%. Turning to `CCOc1cccc(-n2nnnc2-c2ccc(OC)cc2)c1`, the activation is -1.06%. Consider `S=c1[nH]nc(NCCc2ccccc2)s1`, for which the activation is 7.45% (active).

In the case of `CC1(C)S[C@@H]2[C@H](NC(=O)COc3ccccc3)C(=O)N2C1C(=O)OCc1ccccc1` (stereo partly specified), the activation is 0.74%. With `COc1ccc(C(CNC(=O)c2cc3c(s2)CCCC3)N2CCOCC2)cc1` (stereo unspecified) the figure was 0.61%. As to `CC(=O)N(O)CCCCCNC(=O)CCC(=O)N(O)CCCCCNC(=O)CCC(=O)N(O)CCCCCNC(=O)CCC(=O)O`, the activation was -3.63%. With `O=c1c2cc(Br)ccc2nc(-c2cccc(Cl)c2)n1O` the figure was -1.14%; with `O=C(O)C1CCCCC1C(=O)Nc1ccc(Cl)cc1` (stereo unspecified), -0.71%. Consider `CN(C)S(=O)(=O)c1ccc(NC(=O)COC(=O)c2n[nH]c3ccccc23)cc1`, for which the activation was 1.95%. To `CC(=O)NC(Cc1c[nH]c2ccccc12)C(=O)O` (stereo unspecified) belongs -0.4%; to `COc1cccc(CNCCc2c[nH]c3ccccc23)c1OCc1ccccc1F`, -2.23%.

Consider `O=C(OCC(=O)N1CCN(c2ccccc2)CC1)c1ccc([N+](=O)[O-])s1`, for which the activation was 3.98% (active).

On to `CCOc1ccc2[nH]c(=S)sc2c1`, for which the activation is 1.68%. `O=C(Cc1ccc(NC(=O)C2CCCN(C(=O)C3CCCCC3)C2)cc1)Nc1cccc(C(=O)N2CCCCC2)c1` (stereo unspecified): the activation is -3.28%.
